From PubChem BioAssay AID1259422 (The Scripps Research Institute Molecular Screening Center, 2018)
Out of some 640,000 compounds screened, about 9,300 (1.5%) were called active. Only a selection was taken, and actives are over-represented in it overall. Values without a mark were called inactive. No stated cut-off is given here; in the data, active means inhibition above about 32%; inactive means the rest.

Assay: TEAD-YAP interaction inhibition, primary screen, TEAD-YAP interaction inhibitor project, luminescence, HEK-TIYL cells (AID 1259422);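 further: 0% = median of test compound wells and 100% = reference inhibitor wells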
Conditions: TEAD-Gal4/YAP UAS-luciferase luminescence, at 9.12 µM, stronger effect = higher value

Row | SMILES | inhibition
1 | Cc1ccc(NC(=O)CSC2=C(C#N)C(c3ccc(F)cc3)CC(=O)N2)cc1 (centres undefined) | 11.8%
2 | O=C(CN(c1cc(C(F)(F)F)ccc1Cl)S(=O)(=O)c1ccccc1)NCc1ccncc1 | 3.78%
3 | Cc1ccc(NC(=O)/N=C/c2sc(=O)[nH]c2O)cc1 | -3.99%
4 | Cc1ccc(S(=O)(=O)N(C(=O)NC(=O)Nc2ccccc2Cl)c2ccc(Cl)cc2)cc1 | -3.29%
5 | Cc1ccc2nc(C3CCN(CC(=O)NCc4ccccc4)CC3)[nH]c2c1 | 7.44%
6 | COCCNCC(=O)Nc1cccc2ccccc12 | 8.26%
7 | Cc1cc(/C=C2\C(=N)N3N=C(S(C)(=O)=O)SC3=NC2=O)c(C)n1-c1ccc(F)cc1 | 4.07%
8 | CCOC(=O)C1=C(NC(=S)NC(=O)c2ccccc2)c2ccccc2CC1(CC)CC | 51.5% (active)
9 | COc1ccc(/C=C2\Oc3cc(OC(=O)C4CC4)cc(C)c3C2=O)c(OC)c1OC | -17.3%
10 | Cc1ccc2cc(C#N)c(SCC(=O)N3CC(=O)Nc4ccccc43)nc2c1C | 63.3% (active)
11 | Cc1csc(C(C#N)C(=O)COC(=O)c2sc3cc(F)ccc3c2Cl)n1 (centres undefined) | -0.66%
12 | CCOc1ccc(-c2c(C#N)c(N)nc(OC)c2C#N)cc1 | -17.1%
13 | CCc1ccc(N/C(N)=N/c2nc(C)cc(C)n2)cc1 | 23.8%
14 | O=[N+]([O-])c1ccc2cnn(-c3cccc(C(F)(F)F)c3)c2c1 | -0.71%
15 | OC[C@@H]1CCCN1c1ccnc2c(-c3cccc4ccccc34)cnn12 | -40.1%
16 | CN(CCC#N)C(=O)Cn1ncc2c1-c1ccccc1OC2 | 4.76%
17 | CC(=O)/C(C(=N)N1CCN(c2cccc(Cl)c2)CC1)=C(/C)O | -6.64%
18 | OCCN1CCN(C(c2ccc(F)cc2)c2ccc3cccnc3c2O)CC1 (centres undefined) | 87.9% (active)
19 | O=c1cnn(C2OC(CO)C(O)C2O)c(=O)[nH]1 (centres undefined) | 74.7% (active)
20 | O=C(CSCC(=O)Nc1ccc2ccccc2c1)NCC1CCCO1 (centres undefined) | -13.5%

Row | SMILES | inhibition
21 | N#Cc1ccc(-c2csc(NC(=O)c3cc([N+](=O)[O-])ccc3Cl)n2)cc1 | 14%
22 | COc1ccccc1N1CCN(C(=O)CSCc2ccccc2C)CC1 | -42.5%
23 | NC(=O)COC(=O)c1cccc(S(=O)(=O)NCc2ccccc2)c1 | -3.84%
24 | CCOc1ccc(NC(=O)c2ccc(C#N)cc2F)cc1 | -9.3%
25 | CCOCCOC(=O)COc1ccc2c(C)cc(=O)oc2c1 | 3.62%
26 | CONC(=O)c1ccc(C(=O)c2cc(OC)ccc2OC)cc1 | 35.8% (active)
27 | Cc1csc(NC(=O)/C=C/c2ccc(F)cc2)n1 | -40.2%
28 | COc1cccc(/C=N/N=C2/NC(=O)CS2)c1O | 58.3% (active)
29 | Cc1ccc(C2CC(=O)C3=C(C2)Nc2ccccc2N(C(=O)C(F)(F)F)C3c2cccc(Br)c2)cc1 (centres undefined) | 7.36%
30 | COc1ccc(-c2cc(C(=O)NC3CCCC(C)C3C)c3ccccc3n2)cc1 (centres undefined) | 1.88%
31 | CCOC(=O)C1CCN(c2nc(-c3cccnc3)nc3c2CN(S(C)(=O)=O)CC3)CC1 | 9.38%
32 | O=C(O)/C(=C\c1ccccc1)NC(=O)c1ccc(Br)cc1 | -2.04%
33 | COc1ccc(Nc2c(C#N)cnc3ccccc23)cc1Cl | 49.7% (active)
34 | COc1ccc(C2C(C#N)=C(N)Oc3cc(C)n(Cc4ccco4)c(=O)c32)c(OC)c1 (centres undefined) | 6.86%
35 | COc1ccccc1N=c1scc(-c2ccccc2)n1CCO | 1.29%
36 | Cc1cccc(C(=O)Nc2sc3c(c2C(=O)Nc2ccccn2)CCCC3)c1 | -4.61%
37 | CCOc1ccc(NC(=O)C2=C(C)NC(=O)NC2c2ccc(Cl)cc2)cc1 (centres undefined) | 11%
38 | Cc1ccc2nc(-c3cccc(NC(=O)c4cc([N+](=O)[O-])ccc4Br)c3)oc2c1 | 6.62%
39 | COc1cccc(CN2CCN(Cc3cn[nH]c3-c3cccc(F)c3)CC2CCO)c1 (centres undefined) | 6.95%
40 | CN(CC(=O)Nc1ccccc1F)CC(=O)Nc1ccccc1Br | -1.95%

Row | SMILES | inhibition
41 | Cc1ccc2nc(NCCOCCO)c(/C=C3\SC(=S)N(C(C)C)C3=O)c(=O)n2c1 | -4.15%
42 | COc1ccc(-c2nnc(SCC(=O)NC(=O)NCc3ccco3)o2)cc1OC | 12.3%
43 | CC1CCCC(NC(=O)C(C)n2c(=O)c3cccn3c3cccnc32)C1C (centres undefined) | 3.19%
44 | O=C(O)c1ccc(-n2cccc2)cc1O | 32.4% (active)
45 | CC(C)[C@@H](CO)Nc1ccc2ncc(-c3ccccc3F)n2n1 | 57.3% (active)
46 | CCCCCCn1c(NNC=O)nc2c1c(=O)[nH]c(=O)n2C | 5.98%
47 | CC1=C(C#N)C(c2ccc3c(c2)OCO3)C2=C(CC(C)(C)CC2=O)N1 (centres undefined) | 10.8%
48 | CN1CCN(c2ccc(-c3cc(NCCOc4ccccc4)nc(N)n3)cc2)CC1 | 23.1%
49 | Cc1cc(Cl)c(S(=O)(=O)N2CCCc3ccccc32)cc1OCC(N)=O | 4.13%
50 | O=C(CN1C(=O)c2ccccc2S1(=O)=O)N1CCc2ccccc21 | 73.9% (active)
51 | O=C(Nc1nc(-c2ccc(F)cc2)cs1)c1ccc([N+](=O)[O-])cc1 | 6.37%
52 | Cc1nc(N2CCN(c3ccccn3)CC2)c2c(C)c(C(=O)N3CCN(Cc4ccc5c(c4)OCO5)CC3)sc2n1 | 36.8% (active)
53 | Cc1ccc(N2C(=O)Cc3c2nc(N)c2c(N)nc(N4CCCCC4)c(C#N)c32)cc1C | 18.1%
54 | CCOc1ccccc1CN1CCOc2ccc(C(O)c3cccnc3)cc2C1 (centres undefined) | 5.37%
55 | Cn1c(=O)c2c(nc(N(CCO)CCO)n2Cc2cccc3ccccc23)n(C)c1=O | -5.12%
56 | CC(=O)Nc1ccc(N2C(=O)c3ccc4c5c(ccc(c35)C2=O)C(=O)N(c2ccc(NC(C)=O)cc2)C4=O)cc1 | 5.3%
57 | O=C(COc1ccc([N+](=O)[O-])cc1)Nc1ccc2oc(-c3cccc(F)c3)nc2c1 | -7.11%
58 | c1ccc(CNc2nc(Nc3cccnc3)nc3c2ncn3-c2ccccc2)cc1 | 25.2%
59 | COc1cc(OC)c(-n2c(C)cc(/C=C3/C(=N)N4C=CSC4=NC3=O)c2C)cc1Cl | -0.88%
